In the library only some 4.6% were active in any assay of this set; here they are far more common.
ADAM10 inh: inhibitors of human ADAM10; hit rate 0.62% among 370,000; recombinant ADAM10, EDANS/DABCYL FRET peptide cleavage, 3 h; inhibition, % at 7 µM;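 active means inhibition above a per-campaign cutoff equal to the mean of compounds falling between control-based bounds plus 3 SD, cut at about 20% in these data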
FAS TE block: blocks the thioesterase domain of human fatty acid synthase | P49327 | recombinant FAS-TE, OMFH fluorogenic substrate, fluorescence endpoint | inhibition, % at 15 µM | hit rate 0.67% among 360,000;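 active means compounds whose normalised, plate-corrected inhibition of enzyme fluorescence in the single-dose primary screen is 50% or more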
KLK7 zymogen act: activators of human kallikrein-7 zymogen. P49862. purified proKLK7, EDANS-DABCYL substrate fluorescence; 100% is mature enzyme control, 0% vehicle. activation, % at 7 µM. hit rate 0.9% among 370,000. AID 652039;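 active means activation above the mean of all tested compounds plus 3 SD, computed per campaign excluding outliers beyond control limits, cut at about 13% in these data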
ADAM17 inh: ADAM17 inhibition, QFRET primary screen; P78536; recombinant ADAM17, EDANS/DABCYL FRET peptide cleavage; inhibition, % at 6.95 µM; hit rate 0.83% among 370,000; AID 720648;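 active means inhibition above the mean of compounds lying between control limits plus 3 SD, set per campaign, cut at about 8.5% in these data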
Target sequence (P78536 215-824 limits assumed): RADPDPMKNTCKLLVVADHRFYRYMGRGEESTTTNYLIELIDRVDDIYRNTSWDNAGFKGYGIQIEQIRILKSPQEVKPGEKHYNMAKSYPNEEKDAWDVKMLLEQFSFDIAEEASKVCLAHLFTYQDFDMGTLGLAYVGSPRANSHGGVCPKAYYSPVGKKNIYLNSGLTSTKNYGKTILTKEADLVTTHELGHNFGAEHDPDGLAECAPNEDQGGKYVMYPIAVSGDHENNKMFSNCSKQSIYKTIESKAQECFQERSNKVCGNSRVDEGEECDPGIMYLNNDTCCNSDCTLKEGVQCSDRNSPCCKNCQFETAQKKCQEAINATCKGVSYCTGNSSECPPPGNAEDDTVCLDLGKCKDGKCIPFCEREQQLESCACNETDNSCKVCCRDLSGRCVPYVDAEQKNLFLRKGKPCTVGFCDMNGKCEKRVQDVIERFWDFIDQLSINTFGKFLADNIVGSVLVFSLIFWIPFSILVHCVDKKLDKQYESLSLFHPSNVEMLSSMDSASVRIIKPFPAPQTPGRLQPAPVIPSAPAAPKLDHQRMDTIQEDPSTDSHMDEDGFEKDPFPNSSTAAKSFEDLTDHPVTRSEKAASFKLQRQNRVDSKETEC
NR3A LBD binder: NR3A (human) ligand-binding domain modulation | NR3A LBD differential scanning fluorimetry, Tm shift; 0% = protein alone, 100% = glycine-bound protein | Tm shift relative to glycine control, % at 25 µM | hit rate 2.5% among 340,000 | AID 1259313;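 active means melting temperature shift of at least 10% of the positive control shift, at one fixed dose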
FAS-TE conf: FAS thioesterase (human) inhibition, confirmation; shares compounds with FAS TE block; recombinant FAS-TE, OMFH fluorogenic substrate, fluorescence; inhibition, % at 15 µM; hit rate 45% among 2,300; AID 624325;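 active means compounds inhibiting the enzyme by at least 50% at 15 µM in any one of the replicates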
Hits are given with their value.

What do the screens show for `COc1ccccc1N1CCN(c2ccc3c(c2)S(=O)(=O)c2cccc(C(=O)NCc4ccc(F)cc4)c2C3=O)CC1`?
ADAM10 inh: inactive; FAS TE block: 51; KLK7 zymogen act: inactive; ADAM17 inh: inactive; FAS-TE conf: inactive

Results for CCn1c2ccccc2c2cc(NC(=O)c3ccc(C)c([N+](=O)[O-])c3)ccc21 ?
ADAM10 inh: inactive; FAS TE block: 52; KLK7 zymogen act: inactive; ADAM17 inh: inactive; NR3A LBD binder: inactive; FAS-TE conf: inactive

How did O=C(NCCc1cccs1)C12CN(Cc3ccccc3)CC1C(c1cccc([N+](=O)[O-])c1)=NO2 (stereo unspecified) do in these assays?
ADAM10 inh: inactive; FAS TE block: 51; KLK7 zymogen act: inactive; ADAM17 inh: inactive; NR3A LBD binder: inactive; FAS-TE conf: inactive

How did CCOc1ccc(C2CC(=O)N(Nc3ccc([N+](=O)[O-])cc3[N+](=O)[O-])C2=O)cc1 (stereo unspecified) do in these assays?
ADAM10 inh: inactive; FAS TE block: 86; KLK7 zymogen act: inactive; ADAM17 inh: inactive; NR3A LBD binder: inactive; FAS-TE conf: 69

How did CCOC(=O)C1=C(C)NC(SCC(=O)OC)=C(C#N)C1c1ccc(C(=O)OC)cc1 (stereo unspecified) do in these assays?
ADAM10 inh: inactive; FAS TE block: inactive; KLK7 zymogen act: inactive; ADAM17 inh: inactive; NR3A LBD binder: inactive

How did Cc1ccc(N2C(=O)c3cccc4c(Oc5ccccc5[N+](=O)[O-])ccc(c34)C2=O)c(C)c1 do in these assays?
ADAM10 inh: inactive; FAS TE block: 61; KLK7 zymogen act: inactive; ADAM17 inh: inactive; NR3A LBD binder: inactive; FAS-TE conf: inactive

How did CCOc1ccc(-n2c(SCc3ccc([N+](=O)[O-])cc3)nnc2-c2ccccc2)cc1 do in these assays?
ADAM10 inh: inactive; FAS TE block: 63; KLK7 zymogen act: inactive; ADAM17 inh: inactive; NR3A LBD binder: inactive; FAS-TE conf: 56

How did COc1ccc(/C=N\NC(=O)CNC(=O)C(c2ccccc2)c2ccccc2)cc1[N+](=O)[O-] do in these assays?
ADAM10 inh: inactive; FAS TE block: 54; KLK7 zymogen act: inactive; ADAM17 inh: inactive; NR3A LBD binder: inactive; FAS-TE conf: 42

How did O=C(Nc1ccc(Nc2ccccc2)cc1)c1cc([N+](=O)[O-])ccc1Cl do in these assays?
ADAM10 inh: inactive; FAS TE block: 59; KLK7 zymogen act: inactive; ADAM17 inh: inactive; NR3A LBD binder: inactive; FAS-TE conf: 49

How did COc1ccc(CN2CC(=O)N3[C@H]4c5ccc(OC)cc5OC[C@@H]4[C@H](c4ccccc4)[C@]3(C)C2=O)cc1 do in these assays?
ADAM10 inh: inactive; FAS TE block: 66; KLK7 zymogen act: inactive; ADAM17 inh: inactive; NR3A LBD binder: inactive; FAS-TE conf: inactive

Results for Cc1c(NS(=O)(=O)c2cc(C(=O)Nc3ccc(F)cc3Cl)ccc2Cl)c(=O)n(-c2ccccc2)n1C ?
ADAM10 inh: inactive; FAS TE block: inactive; KLK7 zymogen act: inactive; ADAM17 inh: inactive; NR3A LBD binder: inactive

Results for Cc1cc(Nc2cccc([N+](=O)[O-])c2)n2c(nc3ccccc32)c1C#N ?
ADAM10 inh: inactive; FAS TE block: inactive; KLK7 zymogen act: inactive; ADAM17 inh: inactive; NR3A LBD binder: inactive

Results for COc1ccc(/C=C2\SC(=S)N(CCC(=O)Nc3ccc(C(=O)O)cc3)C2=O)cc1 ?
ADAM10 inh: inactive; FAS TE block: inactive; KLK7 zymogen act: inactive; ADAM17 inh: inactive; NR3A LBD binder: inactive

What do the screens show for `COC(=O)CNC(=O)CSc1nnc(-c2ccc(OC)cc2)n1CC(C)C`?
ADAM10 inh: inactive; FAS TE block: inactive; KLK7 zymogen act: inactive; ADAM17 inh: inactive; NR3A LBD binder: inactive

What do the screens show for `COC(=O)c1ccccc1NC(=S)NC(NC(=O)c1ccco1)C(Cl)(Cl)Cl` (stereo unspecified)?
FAS TE block: 50; NR3A LBD binder: inactive; FAS-TE conf: inactive

What do the screens show for `O=C(Nc1ccc(Br)cc1)Nc1ccccc1F`?
ADAM10 inh: inactive; FAS TE block: inactive; KLK7 zymogen act: inactive; ADAM17 inh: inactive; NR3A LBD binder: inactive

Results for C[C@@]12C(=O)Nc3cc(Cl)ccc3C(=O)N1[C@H]1c3cc(Br)ccc3OC[C@@H]1[C@@H]2c1ccccc1 ?
ADAM10 inh: inactive; FAS TE block: 80; KLK7 zymogen act: inactive; ADAM17 inh: inactive; NR3A LBD binder: inactive; FAS-TE conf: inactive

Results for O=C(C[C@H]1C[C@H](C(=O)N2CCOCC2)[C@@]2(CCC3CCCC3)c3[nH]c4cc(-c5ccco5)ccc4c3CCN2C1=O)NCCc1ccccn1 ?
ADAM10 inh: inactive; FAS TE block: 64; KLK7 zymogen act: inactive; ADAM17 inh: inactive; NR3A LBD binder: inactive; FAS-TE conf: 71

Results for CCCCNS(=O)(=O)/C=C/c1ccc(OC)cc1CNC(=O)OC(C)(C)C ?
ADAM10 inh: inactive; KLK7 zymogen act: inactive; ADAM17 inh: inactive

Results for COC(=O)c1ccc2nc(NC(=O)C(C)(C)C)sc2c1 ?
ADAM10 inh: inactive; FAS TE block: inactive; KLK7 zymogen act: inactive; ADAM17 inh: inactive; NR3A LBD binder: inactive

What do the screens show for `O=C(Nc1ccc(Cl)cc1Cl)OC1CCC12CCC(c1ccccc1)CC2` (stereo unspecified)?
ADAM10 inh: inactive; ADAM17 inh: inactive

What do the screens show for `COc1ccc(C(=O)Nc2ccc(Nc3ccccc3)cc2)cc1OC`?
ADAM10 inh: inactive; FAS TE block: inactive; KLK7 zymogen act: inactive; ADAM17 inh: inactive; NR3A LBD binder: inactive

How did CCOc1ccc(C(=O)NC2CCCCCCC2)cc1 do in these assays?
ADAM10 inh: inactive; FAS TE block: inactive; KLK7 zymogen act: inactive; ADAM17 inh: inactive; NR3A LBD binder: inactive

How did O=C(Nc1ccc(S(=O)(=O)N2CCOCC2)cc1)c1cc([N+](=O)[O-])ccc1Cl do in these assays?
ADAM10 inh: inactive; FAS TE block: 65; KLK7 zymogen act: inactive; ADAM17 inh: inactive; NR3A LBD binder: inactive; FAS-TE conf: inactive

Results for O=C(COc1ccc2c3c(c(=O)oc2c1)CCC3)N1CCN(c2ccccc2)CC1 ?
ADAM10 inh: inactive; FAS TE block: 50; KLK7 zymogen act: inactive; ADAM17 inh: inactive; NR3A LBD binder: inactive; FAS-TE conf: 34

Results for O=C(COC(=O)C1CCN(c2ccc(C(F)(F)F)cn2)CC1)Nc1ccc(F)cc1[N+](=O)[O-] ?
ADAM10 inh: inactive; FAS TE block: inactive; KLK7 zymogen act: inactive; ADAM17 inh: inactive; NR3A LBD binder: inactive

How did CCOC(=O)[C@@H]1[C@H]2COc3cc(OC)ccc3[C@H]2N2C(=O)N(c3cccc(Cl)c3)C(=O)[C@@]12C do in these assays?
FAS TE block: 74; NR3A LBD binder: inactive; FAS-TE conf: 48

How did COC(=O)c1cc(C(=O)NCc2ccc3c(c2)OCO3)cc([N+](=O)[O-])c1 do in these assays?
ADAM10 inh: inactive; FAS TE block: 59; KLK7 zymogen act: inactive; ADAM17 inh: inactive; NR3A LBD binder: inactive; FAS-TE conf: 71

High-throughput results from PubChem BioAssay.
